Active and inactive are the calls of the source. Rule for the calls: active = hit-call score of the fitted dose curve at least 0.9, where 1 is the maximum; inactive = score below 0.9.
Tests used:
[1] = ATG_CRE_CIS: Attagene CIS-FACTORIAL HepG2 Assay for human cAMP Responsive Element (CRE) binding protein 3 (AID 2282926); conditions: HepG2 CRE cis-reporter, Attagene multiplexed mRNA; actives raise or lower the signal
Outline: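 Liver-derived HepG2, transfected with a CRE-containing reporter panel, exposed 24 h; transcript levels sized and quantified by capillary electrophoresis of labelled amplicons; signal changes either way referenced to vehicle.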

[2] = molecular target: CCAAT/enhancer-binding protein beta (Homo sapiens) (UniProt P17676); test: ATG_C_EBP_CIS: Attagene CIS-FACTORIAL HepG2 Assay for human CCAAT/Enhancer Binding Protein (C/EBP) beta (AID 2282927); conditions: HepG2 Attagene cis-factorial transcription factor reporter; actives raise or lower the signal
Chain of CCAAT/enhancer-binding protein beta (Homo sapiens) (P17676 whole entry, looked up): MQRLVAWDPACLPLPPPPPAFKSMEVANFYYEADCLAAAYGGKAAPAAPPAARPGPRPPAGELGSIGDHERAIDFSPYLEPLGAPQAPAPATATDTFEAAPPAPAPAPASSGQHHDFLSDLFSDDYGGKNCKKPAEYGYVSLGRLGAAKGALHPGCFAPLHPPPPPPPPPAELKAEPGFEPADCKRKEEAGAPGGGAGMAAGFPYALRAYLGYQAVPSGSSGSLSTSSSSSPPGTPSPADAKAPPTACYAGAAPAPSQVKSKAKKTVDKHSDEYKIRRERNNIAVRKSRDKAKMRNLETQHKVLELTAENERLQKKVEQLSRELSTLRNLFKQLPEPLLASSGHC
Outline: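 Transiently transfected HepG2 (MRTU library, endogenous TF-driven promoters); 24 h dosing; total RNA → oligo(dT) RT → PCR → 6-FAM primer extension → HpaI digest → CE; fit bidirectionally vs DMSO.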

[3] = ATG_AP_1_CIS: Attagene CIS-FACTORIAL HepG2 Assay for human Activator Protein 1 (AP-1) (AID 2282931); conditions: HepG2 Attagene cis-factorial AP-1 reporter mRNA; actives raise or lower the signal
Outline: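 Fluorescence of labelled PCR fragments separated by capillary electrophoresis gives reporter mRNA levels. HepG2 with transfected cis-regulated reporter units, 24 h exposure; DMSO serves as baseline for bidirectional curve fits.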

[4] = ATG_AP_2_CIS: Attagene CIS-FACTORIAL HepG2 Assay for human Activator Protein 2 (AP-2) (AID 2282932); conditions: HepG2 AP-2 cis-reporter, Attagene transcription factor profiling; actives raise or lower the signal
Outline: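 Read-out: fluorescent reporter mRNA via RT-PCR and capillary electrophoresis, 24 h post-dose in transiently transfected HepG2. Endogenous factors drive cis-promoter reporters; gain or loss of signal fitted bidirectionally against DMSO.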

[5] = ATG_BRE_CIS: Attagene CIS-FACTORIAL HepG2 Assay for human Bone Morphogenetic Protein (BMP) Response Element (BRE) (AID 2282933); conditions: HepG2 BMP response element reporter, Attagene transcription factor profiling; actives raise or lower the signal
Outline: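 Fluorescence-labelled reporter cDNA fragments, separated by capillary electrophoresis, gave the signal for this component of a 52-readout multiplex. HepG2 cells were transfected, exposed to chemicals for 24 h, and compared with DMSO using bidirectional fitting.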

[6] = ATG_E_Box_CIS: Attagene CIS-FACTORIAL HepG2 Assay for human Enhancer Box (E-box) (AID 2282936); conditions: HepG2 E-box cis-reporter transcription, actives raise or lower the signal
Outline: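 Transiently transfected HepG2, endogenous TF-driven reporters, 24 h dosing. Readout: RT-PCR plus capillary electrophoresis of fluorescent reporter fragments. Gain or loss of signal fitted bidirectionally against DMSO baseline.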

[7] = ATG_M_61_CIS: Attagene CIS-FACTORIAL HepG2 Assay for M61 Transcription Factor (Internal Marker) (AID 2282937); conditions: HepG2 Attagene CIS-FACTORIAL M61 internal marker reporter; actives raise or lower the signal
Outline: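 This endpoint serves as an internal background control within a multiplexed HepG2 cis-reporter panel. Cells are exposed for 24 h; reporter mRNA is amplified, fluorescently labelled and sized by capillary electrophoresis, with DMSO as negative control.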

[8] = ATG_EGR_CIS: Attagene CIS-FACTORIAL HepG2 Assay for human Early Growth Response 1 (EGR1) (AID 2282938); conditions: HepG2 Attagene CIS-FACTORIAL EGR reporter mRNA; actives raise or lower the signal
Outline: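 HepG2, transient MRTU transfection (cis promoters), 24 h compound. RNA → RT (oligo-dT) → PCR → 6-FAM labelling → HpaI cut → CE fluorescence. Bidirectional fit, DMSO baseline.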

[9] = ATG_Ets_CIS: Attagene CIS-FACTORIAL HepG2 Assay for human Erythroblast Transformation Specific (ETS) (AID 2282941); conditions: HepG2 ETS cis-reporter transcription, actives raise or lower the signal
Outline: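 RT-PCR/capillary electrophoresis fluorescence read-out of reporter mRNA; HepG2 transient multi-reporter transfection; 24 h compound exposure; gain or loss of signal fitted bidirectionally relative to DMSO.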

[10] = ATG_FoxO_CIS: Attagene CIS-FACTORIAL HepG2 Assay for human Forkhead box O (FoxO) (AID 2282943); conditions: HepG2 Attagene cis-reporter, FoxO element, mRNA; actives raise or lower the signal
Outline: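 Read-out: fluorescence of 6-FAM-labelled reporter cDNA fragments resolved by capillary electrophoresis. Transiently transfected HepG2 cells were dosed for 24 h; activity fitted in both directions relative to DMSO controls.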

[11] = ATG_GATA_CIS: Attagene CIS-FACTORIAL HepG2 Assay for human GATA Binding Protein (AID 2282944); conditions: HepG2 GATA cis-element reporter, Attagene multiplex mRNA; actives raise or lower the signal
Outline: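 Cells: HepG2, transiently transfected with cis-regulated reporter transcription units. Exposure: 24 h. Detection: RT-PCR plus capillary electrophoresis of FAM-labeled fragments. Analysis: bidirectional, DMSO as baseline.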

[12] = ATG_M_32_CIS: Attagene CIS-FACTORIAL HepG2 Assay for M32 Transcription Factor (Internal Marker) (AID 2282949); conditions: HepG2 Attagene cis-factorial M32 reporter, mRNA; actives raise or lower the signal;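 note: background control marker of the multiplexed CIS panel rather than a real target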
Outline: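 Transient MRTU transfection of HepG2; 24 h compound treatment; TriZol RNA, oligo(dT) RT, reporter PCR, 6-FAM primer extension, HpaI cut, CE. Gain/loss of signal vs DMSO.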

[13] = ATG_M_06_CIS: Attagene CIS-FACTORIAL HepG2 Assay for M06 Transcription Factor (Internal Marker) (AID 2282950); conditions: HepG2 Attagene CIS-FACTORIAL M06 internal marker reporter; actives raise or lower the signal
Outline: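 Measured 24 h post-dosing in transiently transfected HepG2 cells, this internal-marker endpoint reports reporter mRNA via RT-PCR with fluorescent primer extension and capillary electrophoresis. DMSO served as negative control and baseline for bidirectional fitting.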

[14] = ATG_MRE_CIS: Attagene CIS-FACTORIAL HepG2 Assay for human Metal Responsive Element (MRE) (AID 2282954); conditions: HepG2 MRE cis-reporter transcription, Attagene multiplex; actives raise or lower the signal
Outline: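 RT-PCR/capillary electrophoresis readout of reporter mRNA, 24 h post-dosing, in HepG2 cells transfected with multiplexed cis-regulated reporter constructs. Gain or loss of signal fitted bidirectionally against DMSO baseline.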

[15] = molecular target: Paired box protein Pax-6 (Homo sapiens) (UniProt P26367); test: ATG_Pax6_CIS: Attagene CIS-FACTORIAL HepG2 Assay for human Paired Box 6 (PAX6) (AID 2282956); conditions: HepG2 CIS-FACTORIAL PAX6 reporter transcription, RNA readout; actives raise or lower the signal
Chain of Paired box protein Pax-6 (Homo sapiens) (P26367 whole entry, looked up): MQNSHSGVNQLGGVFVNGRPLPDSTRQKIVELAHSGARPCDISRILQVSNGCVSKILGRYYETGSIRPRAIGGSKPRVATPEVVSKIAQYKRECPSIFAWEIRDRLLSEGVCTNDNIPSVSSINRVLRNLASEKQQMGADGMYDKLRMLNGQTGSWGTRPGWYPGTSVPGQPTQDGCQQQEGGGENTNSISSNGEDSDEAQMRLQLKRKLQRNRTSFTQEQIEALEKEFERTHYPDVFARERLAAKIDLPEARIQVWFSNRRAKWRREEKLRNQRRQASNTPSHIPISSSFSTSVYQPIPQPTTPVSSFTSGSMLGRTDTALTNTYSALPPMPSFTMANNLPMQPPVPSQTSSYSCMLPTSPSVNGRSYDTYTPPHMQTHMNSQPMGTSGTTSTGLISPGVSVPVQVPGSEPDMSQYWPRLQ
Outline: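 Readout: reporter transcript fluorescence after RT-PCR and capillary electrophoresis. Cells: HepG2, transiently transfected with cis-regulated MRTUs. Exposure 24 h. Gain or loss of signal fitted bidirectionally relative to DMSO.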

[16] = ATG_PXRE_CIS: Attagene CIS-FACTORIAL HepG2 Assay for human Pregnane X Receptor Element (PXRE) (AID 2282957); conditions: HepG2 Attagene CIS-FACTORIAL PXRE reporter, mRNA; actives raise or lower the signal
Outline: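 Bidirectional activity, baselined to DMSO, derived from reporter mRNA fluorescence (RT-PCR plus capillary electrophoresis) in HepG2 cells bearing cis-promoter reporter units, 24 h exposure.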

[17] = molecular target: Transcription factor Sp1 (Homo sapiens) (UniProt P08047); test: ATG_Sp1_CIS: Attagene CIS-FACTORIAL HepG2 Assay for human Specificity Protein 1 (Sp1) (AID 2282961); conditions: HepG2 Sp1 cis-reporter transcription, actives raise or lower the signal
Chain of Transcription factor Sp1 (Homo sapiens) (P08047 whole entry, looked up): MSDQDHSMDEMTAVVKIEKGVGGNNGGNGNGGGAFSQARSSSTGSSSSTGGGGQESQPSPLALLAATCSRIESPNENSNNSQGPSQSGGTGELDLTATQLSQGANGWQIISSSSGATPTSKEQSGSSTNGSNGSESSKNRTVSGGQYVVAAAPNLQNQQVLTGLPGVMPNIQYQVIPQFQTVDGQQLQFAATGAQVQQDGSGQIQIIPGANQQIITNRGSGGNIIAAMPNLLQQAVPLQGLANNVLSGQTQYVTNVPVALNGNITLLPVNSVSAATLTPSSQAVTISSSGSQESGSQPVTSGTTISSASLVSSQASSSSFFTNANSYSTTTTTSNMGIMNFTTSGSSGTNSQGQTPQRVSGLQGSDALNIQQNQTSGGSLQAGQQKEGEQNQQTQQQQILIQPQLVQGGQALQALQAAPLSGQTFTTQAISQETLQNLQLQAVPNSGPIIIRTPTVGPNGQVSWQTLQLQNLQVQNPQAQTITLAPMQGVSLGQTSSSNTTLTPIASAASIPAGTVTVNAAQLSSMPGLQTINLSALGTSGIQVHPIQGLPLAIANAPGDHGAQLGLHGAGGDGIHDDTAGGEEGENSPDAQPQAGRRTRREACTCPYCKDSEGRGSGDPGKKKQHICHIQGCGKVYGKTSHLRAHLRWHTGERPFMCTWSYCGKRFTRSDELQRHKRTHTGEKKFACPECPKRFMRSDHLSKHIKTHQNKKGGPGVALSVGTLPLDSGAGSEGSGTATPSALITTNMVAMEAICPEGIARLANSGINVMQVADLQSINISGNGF
Outline: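 Measures mRNA induction of an Sp1-linked reporter in HepG2 cells 24 h post-dosing. Multiplexed reporters read by RT-PCR and capillary electrophoresis; DMSO serves as negative control and baseline.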

[18] = ATG_SREBP_CIS: Attagene CIS-FACTORIAL HepG2 Assay for human Sterol Regulatory Element Binding (SREBP) (AID 2282962); conditions: HepG2 Attagene cis-factorial SREBP reporter, mRNA; actives raise or lower the signal
Outline: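 Readout: fluorescent reporter-transcript peaks resolved by capillary electrophoresis after RT-PCR. Cells were human HepG2 carrying transfected cis-promoter reporter constructs, dosed for 24 h. Gain or loss of signal was fitted against DMSO controls.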

[19] = molecular target: Signal transducer and activator of transcription 3 (Homo sapiens) (UniProt P40763); test: ATG_STAT3_CIS: Attagene CIS-FACTORIAL HepG2 Assay for human Signal Transducer and Activator of Transcription 3 (STAT3) (AID 2282963); conditions: HepG2, Attagene cis-factorial STAT3 reporter transcription; actives raise or lower the signal
Chain of Signal transducer and activator of transcription 3 (Homo sapiens) (P40763 whole entry, looked up, the tested form may be a part): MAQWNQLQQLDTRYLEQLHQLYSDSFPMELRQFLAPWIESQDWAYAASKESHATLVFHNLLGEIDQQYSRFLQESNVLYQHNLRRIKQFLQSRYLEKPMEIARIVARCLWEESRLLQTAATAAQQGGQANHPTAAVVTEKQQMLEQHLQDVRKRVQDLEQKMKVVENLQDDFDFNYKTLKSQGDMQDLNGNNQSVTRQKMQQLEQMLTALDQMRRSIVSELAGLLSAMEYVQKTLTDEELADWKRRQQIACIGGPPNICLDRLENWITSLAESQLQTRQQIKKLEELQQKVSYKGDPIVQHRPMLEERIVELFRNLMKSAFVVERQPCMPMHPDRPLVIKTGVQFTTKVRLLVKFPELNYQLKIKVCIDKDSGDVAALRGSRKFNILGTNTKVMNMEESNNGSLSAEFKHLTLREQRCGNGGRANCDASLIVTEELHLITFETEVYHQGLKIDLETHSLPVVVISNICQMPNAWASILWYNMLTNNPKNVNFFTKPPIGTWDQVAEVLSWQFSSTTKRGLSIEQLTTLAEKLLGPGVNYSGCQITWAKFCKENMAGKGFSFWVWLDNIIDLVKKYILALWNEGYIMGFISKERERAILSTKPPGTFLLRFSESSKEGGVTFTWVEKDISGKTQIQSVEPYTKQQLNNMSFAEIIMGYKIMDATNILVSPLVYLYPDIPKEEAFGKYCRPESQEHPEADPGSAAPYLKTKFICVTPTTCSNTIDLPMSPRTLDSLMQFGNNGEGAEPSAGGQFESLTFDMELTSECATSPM
Outline: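 Readout: fluorescent reporter mRNA fragments resolved by capillary electrophoresis. Setup: HepG2 transfected with MRTUs reporting endogenous transcription-factor activity, dosed 24 h. Gain or loss of signal fitted bidirectionally against DMSO control.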

[20] = ATG_TAL_CIS: Attagene CIS-FACTORIAL HepG2 Assay for human TAL Basal Promoter (AID 2282966); conditions: HepG2 Attagene cis-factorial TAL promoter reporter; actives raise or lower the signal;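 note: background control endpoint measuring basal TAL promoter reporter mRNA not a specific factor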
Outline: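 Human hepatoma HepG2 cells, transfected with promoter-regulated reporter units, were treated 24 h. Reporter transcript levels, measured through RT-PCR and capillary electrophoresis, were fitted for gain or loss relative to DMSO.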

Measured: AC50

Cc1ccccc1S(=O)(=O)O
active: [16] 70.6 µM
inactive: all other assays above

CC(C)=CCOC(=O)c1ccccc1
inactive: all assays above

O=C(O)c1ccccc1C(=O)O
active: [16] 28.3 µM
inactive: all other assays above

O=C(O)c1nc(Cl)c(Cl)c(Cl)c1Cl
active: [16] 73 µM
inactive: all other assays above

CCC(C)NC(N)=O (stereo not given)
inactive: all assays above

CC(O)(P(=O)(O)O)P(=O)(O)O
inactive: all assays above

CC=CC(=O)O
inactive: all assays above
